Results published in PubChem BioAssay (NCATS).
Where “and” joins values, the source holds several entries; their conditions need not be identical. Equal entries are not always repeated. Results filed as inconclusive are left out. Where a call stands in place of a potency, no number is given. Calls of active or inactive are those of the source. The call rests on the fitted dose curve; in most records, active means well fitted inhibition curve with a large enough effect; inconclusive means small, poorly fitted or top-dose-only effect; inactive means flat fitted curve, though single readings scatter. Bridge positions count the residues as written; N and C are the ends. Square brackets hold non-standard residues; d marks the D form. Peptide text beside a SMILES is read from it. hArg = N=C(N)NCCCC[C@H](N)C(=O)O; Mpa = O=C(O)CCS

System: KB-3-1
Experiment: Cytotoxic Profiling of Annotated Libraries Using Quantitative High-Throughput Screening (AID 1296008); further: potency means the concentration at half of the fitted maximal effect
Conditions: Five cell lines viability, CellTiter-Glo ATP luminescence, 48-72 h; max response: hits give low values
In short: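 Cells exposed to compounds for 48 or 72 hr at 37 degrees Celsius. Viability read as ATP-coupled luminescence with CellTiter-Glo after 10 min at room temperature.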
Further: nearly all actives have a fitted effect of over 60% in size.

SMILES | max response | Potency
Clc1ccc(CSC(Cn2ccnc2)c2ccc(Cl)cc2Cl)cc1 (stereo unspecified) | -15.3% (inactive) | 
O=C1NCN(c2ccccc2)C12CCN(CCCOc1ccc(F)cc1)CC2 | 25% (inactive) | 
Clc1ccc(CO/N=C(\Cn2ccnc2)c2ccc(Cl)cc2Cl)c(Cl)c1 | 0.479% (inactive) | 
COc1ccc2c3c1O[C@H]1[C@@H](O)C=C[C@H]4[C@@H](C2)N(C)CC[C@@]341 | -15% (inactive) | 
CC[n+]1c(-c2ccccc2)c2cc(N)ccc2c2ccc(N)cc21 |  | 8.2 µM (active) and 23.1 µM (active)

System: CRL-7250
Experiment: qHTS assay to identify novel small-molecules to repurpose for Merkel cell carcinoma treatment (AID 1296009)
Conditions: MCC and control cell lines, CellTiter-Glo viability, 72 h; at 44.8 µM (top of the series) unless noted
In short: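 CellTiter-Glo luminescence after 72 hr compound exposure at 37 degree celsius gave cell viability. Libraries NPC and MIPE were run as 8- and 11-point dose responses; RLUs normalized to DMSO (negative) and no-cell (cytotoxicity) controls.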

SMILES | outcome
CC(C)(C)c1ccc(C(O)CCCN2CCC(C(O)(c3ccccc3)c3ccccc3)CC2)cc1 (stereo unspecified) | inactive
NS(=O)(=O)c1cc2c(cc1Cl)NCNS2(=O)=O | inactive
CCOc1cc(N)c(Cl)cc1C(=O)NCC1CN(Cc2ccc(F)cc2)CCO1 (stereo unspecified) | inactive
O=C(O)Cc1ccc2c(c1)C(=O)c1ccccc1CO2 | inactive
N[C@@H](CSSC[C@H](N)C(=O)O)C(=O)O | inactive [at 0.588 µM]
CCOC(=O)OC(C)OC1=C(C(=O)Nc2ccccn2)N(C)S(=O)(=O)c2ccccc21 (stereo unspecified) | inactive
COc1ccc(-c2nc3ccc(C4=NNC(=O)CC4C)cc3[nH]2)cc1 (stereo unspecified) | inactive
COc1ccccc1OC(=O)Oc1ccccc1OC | inactive
Clc1ccc(C(Cn2ccnc2)OCc2ccsc2Cl)c(Cl)c1 (stereo unspecified) | inactive
CCCc1cc(C(N)=S)ccn1 | inactive
CNC(=O)CN(CCN(CCN(CC(=O)[O-])CC(=O)NC)CC(=O)[O-])CC(=O)[O-].O.[Gd+3] | inactive
NC(=O)[C@@H]1CSSCCC(=O)N[C@@H](CCCCN=C(N)N)C(=O)NCC(=O)N[C@@H](CC(=O)O)C(=O)N[C@@H](Cc2c[nH]c3ccccc23)C(=O)N2CCC[C@H]2C(=O)N1 ([Mpa][hArg]GDWPC-NH2; disulfide 1-7) | inactive
C[C@]12CC[C@@H]3c4ccc(O)cc4CC[C@H]3[C@@H]1CCC2=O | inactive
CCC(=O)O[C@]1(C(=O)CCl)[C@@H](C)C[C@H]2[C@@H]3CCC4=CC(=O)C=C[C@]4(C)[C@@]3(F)[C@@H](O)C[C@@]21C | inactive
O=c1[nH]c2cc(C(F)(F)F)c(N3CCOCC3)cc2n(CP(=O)(O)O)c1=O | inactive
CN(C)[C@@H](CCOc1cccc2ccccc12)c1ccccc1 | inactive

SMILES | outcome
CC(C)OC(=O)C(C(=O)OC(C)C)=C1SC=CS1 | inactive
Cc1[nH]c(=O)c(C#N)cc1-c1ccc2nccn2c1 | inactive
N[C@H](C(=O)O)[C@@H](O)c1ccc(O)c(O)c1 | inactive
CC(=O)OCC(=O)[C@@]1(O)CCC2C3CCC4=CC(=O)CC[C@]4(C)C3[C@@H](O)C[C@@]21C (stereo partly specified) | inactive
OCCN1CCN(CCCN2c3ccccc3C=Cc3ccccc32)CC1 | inactive
CCOC(=O)[C@H](CCc1ccccc1)N[C@H]1CS[C@H](c2cccs2)CN(CC(=O)O)C1=O | inactive
O=S(=O)(c1cccc2cnccc12)N1CCCNCC1 | inactive
CO/N=C(\C(=O)O)c1csc(NC(=O)CCl)n1 | inactive
CCOC(=O)[C@H](CCc1ccccc1)N[C@@H](C)C(=O)N1C(=O)N(C)C[C@H]1C(=O)O | inactive
COC1=C(OC)C(=O)C(CCCCCCCCCCO)=C(C)C1=O | inactive
CN(C)CCOc1ccccc1Cc1ccccc1 | inactive
NC(N)=NC(=O)c1nc(Cl)c(N)nc1N | inactive
CCOc1ccccc1C(N)=O | inactive
CCCc1ncc(C[n+]2ccccc2C)c(N)n1 | inactive
Cc1nnc(C(=O)NC(C)(C)c2nc(C(=O)NCc3ccc(F)cc3)c(O)c(=O)n2C)o1 | inactive
